This is one part of a sample in which hits are shown more often than they occur.
AmpC detergent: blocks E. coli AmpC beta-lactamase in detergent assay; P00811; Potency, µM (series often up to 114 µM), most hits filed as inhibitors; 0.041% of 370,000 active; AmpC hydrolysis of nitrocefin, absorbance 480 nm, 0.01% Triton; note: nearly all actives have a fitted effect of over 25% in size
Target sequence (P00811 whole entry, looked up): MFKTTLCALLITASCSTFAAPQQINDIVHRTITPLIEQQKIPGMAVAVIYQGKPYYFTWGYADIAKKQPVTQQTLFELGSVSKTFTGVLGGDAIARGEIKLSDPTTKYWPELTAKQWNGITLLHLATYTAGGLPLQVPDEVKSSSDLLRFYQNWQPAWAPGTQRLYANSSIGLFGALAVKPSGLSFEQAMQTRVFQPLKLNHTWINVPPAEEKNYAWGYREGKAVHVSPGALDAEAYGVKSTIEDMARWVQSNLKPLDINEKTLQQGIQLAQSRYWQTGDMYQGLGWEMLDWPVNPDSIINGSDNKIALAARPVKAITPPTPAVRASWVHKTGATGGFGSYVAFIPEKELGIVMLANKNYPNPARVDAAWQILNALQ
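20 mM phosphate pH 7.0 + 0.01% (detergent screen) or 0.0001% Triton X-100; 5.3 nM AmpC reagent; cpd preinc 15 min RT; nitrocefin (800 uM stock) to start; A480 q20 s × 4 min; Activity was normalised to no-enzyme and no-compound control wells.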
SARS PLpro yeast: SARS-CoV PLP inhibition in yeast | S. cerevisiae expressing SARS-CoV PLpro, growth rescue | Potency, µM (doses to about 32.9 µM), hits mostly activators | 0.19% of 330,000 active | AID 485353; calls by dose curve; note: nearly all actives have a fitted effect of over 55% in size
AmpC inh no detg: blocks E. coli AmpC beta-lactamase in detergent-free assay; P00811; AmpC nitrocefin hydrolysis, absorbance 480 nm, 0.0001% Triton; Potency, µM (titrated, usually from 57.1 µM), usual class: inhibitors; 0.52% of 330,000 active; AID 485341; note: nearly all actives have a fitted effect of over 20% in size
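AmpC (5.3 nM in the dispensed reagent) in 20 mM phosphate pH 7.0 with 0.01% (detergent screen) or 0.0001% Triton X-100 was preincubated with compounds for 15 min at room temperature. Nitrocefin was then added from an 800 uM solution, and hydrolysis was followed at 480 nm.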
AMA1 RON2 block: disrupts binding of P. falciparum AMA1 to RON2; 0.2% of 360,000 active; AlphaScreen AMA1-biotinylated RON2 peptide binding; Potency, µM (top dose mostly 58.2 µM), usual class: inhibitors; note: nearly all actives have a fitted effect of over 45% in size
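AMA1 (3D7) with his tag at 25 nM final met compounds first, then biotinylated RON2 peptide at 25 nM; detection used donor plus acceptor beads, 10 µg/mL apiece, read by AlphaScreen after 30 min at room temperature.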
Shiga inhibitor: Shiga toxin inhibition; Vero cells, Shiga toxin protein synthesis inhibition reporter; inhibition, % at 38.7 µM; 9.2% of 290,000 active; in the data active = inhibition mostly above about 28%, no sharp cut-off; inactive = mostly below about 43%
Cycloheximide cs: counter-screen hit for Shiga toxin inhibitors, cycloheximide; cell reporter, cycloheximide protein synthesis inhibition counterscreen; max response, %; 12% of 300,000 active; in the data active = max response mostly above about 13%, no sharp cut-off; inactive = mostly below about 14%; note: read at 38.3 µM for the half of the compounds with a filed dose
Of the large screens only hits and unclear results are named; the others gave an inactive call. Unless noted, calls come from the whole dose curve; as a rule, active = well fitted curve in the direction sought with a large enough effect; inconclusive = small, poorly fitted or top-dose-only effect, or another doubt; inactive = no such curve, though single readings can be large; an effect the other way counts as inactive or inconclusive.

CC(=O)c1ccc(N2CCN(C(=O)c3ccco3)C(C)C2)c(F)c1 (centres undefined)	none
CN(C)c1ccc(NC(=O)c2ccc(N3CCOCC3)nc2)cc1	Shiga inhibitor 79, Cycloheximide cs 34
COc1ccc(S(=O)(=O)Nc2ccc(Oc3ccsc3C(=O)O)cc2)cc1	AmpC detergent inconclusive
CCn1c(O)c(C=NCc2ccccc2)sc1=S	none
O=C1/C(=C/c2ccccn2)SC(=S)N1c1cccc(O)c1	AmpC inh no detg inconclusive, Shiga inhibitor 38.0, Cycloheximide cs 36.4
C=C(C)c1sc(-c2ccccc2)nc1C	none (no result: AmpC detergent, SARS PLpro yeast, AmpC inh no detg, Shiga inhibitor, Cycloheximide cs)
COc1ccccc1NCc1nnc(-c2ccccc2)o1	AmpC detergent inconclusive, Cycloheximide cs 20
CCc1cc(-c2n[nH]c(C)c2-c2ccccc2Cl)c(O)cc1OC	Shiga inhibitor 80, Cycloheximide cs 32
N/C(Cc1ccc(Cl)cc1)=N\OC(=O)c1ccccc1	AmpC detergent inconclusive, Cycloheximide cs 24
C/C(=N\Nc1cc(N2CCOCC2)ncn1)c1ccccc1	AmpC detergent inconclusive, Shiga inhibitor 30, Cycloheximide cs 28
Cc1ccc(CN(Cc2cccnc2)C(=O)CN2C(=O)COc3ccccc32)o1	none
O=c1cc(-c2ccccc2)oc2ccccc12	none (no result: Shiga inhibitor, Cycloheximide cs)
COc1cc(/C=N/N2C(C)CCCC2C)cc(Br)c1O (centres undefined)	none
CCN(C(=O)c1cccs1)c1nc(-c2ccc(OC)cc2)cs1	Shiga inhibitor 101, Cycloheximide cs 43
CCc1ccc2oc(-c3ccc(NC(C)=O)cc3)nc2c1	Shiga inhibitor 145, Cycloheximide cs 61
CC(C)C(=O)Nc1cccc(-c2cn3ccsc3n2)c1	none
O=C(Nc1cccnc1)c1cc2c(ccc3ccccc32)o1	AmpC detergent inconclusive, Shiga inhibitor 40, Cycloheximide cs 57 (no result: SARS PLpro yeast, AmpC inh no detg)
CCOC(=O)c1cc2c(nc1N)CC(C)(C)OC2	none
CCOC(=O)C1CCN(C(=O)CSCc2nc(-c3ccc(OCC)cc3)oc2C)CC1	Cycloheximide cs 15
CC1=NN(c2ccccc2)C(=O)/C1=C/C=C/c1ccc(N(C)C)cc1	AmpC detergent inconclusive, AMA1 RON2 block 1.4µM
CSCc1ccc(C(=O)Nc2ccc(C(N)=O)cc2)cc1	Shiga inhibitor 50, Cycloheximide cs 28
CC(=O)O[C@H]1CC(=O)OC(C)(C)C2CC(=O)[C@]3(C)C(CC[C@@](C)([C@@H](O[C@@H]4O[C@H](CO)[C@@H](O)[C@H](O)[C@H]4O)c4ccoc4)[C@@]34O[C@@H]4C(=O)O)[C@]21C (some centres undefined)	AmpC detergent inconclusive (no result: Shiga inhibitor, Cycloheximide cs)
Cc1c(O[C@@H]2O[C@H](CO)[C@@H](O)[C@H](O)[C@H]2O)ccc2c1oc(=O)c1ccccc12	Cycloheximide cs 15.3
Clc1ccc(OCCOCCN2CCCCC2)c(Br)c1	none
Cc1cc(/C=C2\SC(=O)N(C)C2=O)c(C)n1-c1ccc(S(N)(=O)=O)cc1	Cycloheximide cs 22.3
CCCc1ccc(-c2cc(C(=O)N/N=C/c3ccc([N+](=O)[O-])o3)c3ccccc3n2)cc1	Cycloheximide cs 23
COc1ccc(C(=O)Nc2ccc(C3CC3(Cl)Cl)cc2)cc1 (centres undefined)	Cycloheximide cs 21.5
O=C1CC(N2CCN(c3ccccc3)CC2)C(=O)N1c1ccc2c(c1)OCCO2 (centres undefined)	none (no result: SARS PLpro yeast, AmpC inh no detg)
CCC(=O)N1CCN(c2ccc(NC(=O)c3ccco3)cc2Cl)CC1	Cycloheximide cs 15
Cc1ccc(-c2cc(C(=O)Nc3ccccn3)c3ccccc3n2)o1	none
O=C1NC(=S)SC1=Cc1cccs1	none (no result: AmpC detergent, SARS PLpro yeast, AmpC inh no detg, Shiga inhibitor, Cycloheximide cs)
COc1cccc(/C=C2\Oc3cc(OCC(=O)N4CCCC4)ccc3C2=O)c1OC	Cycloheximide cs 15
COc1ccc(/C=N/Nc2nc3ccccc3[nH]2)c(OC)c1OC	Shiga inhibitor 141, Cycloheximide cs 41
COc1ccc(-c2cn3c(C)c(C(=O)N4CCc5ccccc5C4)sc3n2)cc1	none
CC(C)(C)c1ccc(C(=O)Nc2cccnc2)cc1	Cycloheximide cs 26
Cc1ccccc1-n1c(SCC(=O)Nc2ccccc2Cl)nc2n[nH]c(C)c2c1=N	none
CC(=O)c1ccc(NC(=O)CCCCCn2nnc3ccccc3c2=O)cc1	none
COc1ccc(/C=N/NC(=O)c2ccc(COc3cccc4cccnc34)cc2)cc1O	Shiga inhibitor 31.9, Cycloheximide cs 12.5
Clc1cccc(CSc2nc3ccncc3[nH]2)c1	none
Cc1ccc(C(=O)/C=C/NCc2ccc(F)cc2)cc1	Shiga inhibitor 93, Cycloheximide cs 48
CC(=O)N1CC(C)Sc2ccc(S(=O)(=O)NCCc3ccc(C)cc3)cc21 (centres undefined)	none
O=C(NC(C(=O)c1ccccc1)N1CCCCC1)c1ccccc1 (centres undefined)	Shiga inhibitor 72, Cycloheximide cs 33
CCCCCCN1CCN(c2ccc(Cl)cc2)CC1	AmpC detergent inconclusive, AMA1 RON2 block 35µM
CN[C@@H]1[C@H](O)[C@H](NC)[C@H]2O[C@@]3(O)C(=O)C[C@@H](C)O[C@H]3O[C@@H]2[C@H]1O	none
Cc1cccc2sc(NC(=O)C3CC3)nc12	Shiga inhibitor 40, Cycloheximide cs 23 (no result: SARS PLpro yeast)
CCc1ccc2nc(N3CCN(C)CC3)c(C#N)cc2c1	Shiga inhibitor 17, Cycloheximide cs 22
CC(C)Oc1ccc(CNC(=O)c2ccc3c(c2)N(Cc2ccc(F)cc2)CCS3)cc1	none (no result: SARS PLpro yeast, AmpC inh no detg, AMA1 RON2 block, Shiga inhibitor, Cycloheximide cs)
COc1ccccc1NC(=O)c1ccc(NC(=O)C2CC2C)cc1 (centres undefined)	none (no result: AmpC detergent, Shiga inhibitor, Cycloheximide cs)
CCc1ccc(CN2CCc3nc(Nc4ccccc4)ncc3C2)cc1	none (no result: SARS PLpro yeast, AmpC inh no detg, AMA1 RON2 block, Shiga inhibitor, Cycloheximide cs)
Fc1ccc(/C=C/c2nnc(-c3cccs3)o2)cc1	Shiga inhibitor 75.1, Cycloheximide cs 30.7
c1ccc(CCCc2nc(-c3ccccn3)no2)cc1	SARS PLpro yeast inconclusive, Shiga inhibitor 62, Cycloheximide cs 46
CC(C)(C)c1ccc(OCCCC(=O)N2CCOCC2)cc1	Shiga inhibitor 55, Cycloheximide cs 40
CNc1nc(C)c(C(=O)OCc2ccccc2)s1	AmpC detergent inconclusive, Shiga inhibitor 93, Cycloheximide cs 29
O=C(Nc1cccc(S(=O)(=O)N2CCCCC2)c1)c1ccc(S(=O)(=O)C(F)F)cc1	AmpC inh no detg 22µM
Cn1cc(Br)c(C(=O)Nc2sc3c(c2C(N)=O)CCCC3)n1	AmpC detergent inconclusive, Shiga inhibitor 66, Cycloheximide cs 35
Cc1ccc(S(=O)(=O)N2CN(CC3CCCO3)c3nc4ccccc4nc32)cc1 (centres undefined)	none

Assay outcomes: PubChem, National Center for Advancing Translational Sciences (NCATS)
